# The whole screen tested about 69,000 compounds, of which about 420 (0.61%) showed an effect of 50% or more. Many of the other results were omitted from the sample, so strong results are more common in it than they were.
# Target: T1, Histidine--tRNA ligase (Leishmania infantum) (UniProt A4I591)
# T1 sequence (whole entry): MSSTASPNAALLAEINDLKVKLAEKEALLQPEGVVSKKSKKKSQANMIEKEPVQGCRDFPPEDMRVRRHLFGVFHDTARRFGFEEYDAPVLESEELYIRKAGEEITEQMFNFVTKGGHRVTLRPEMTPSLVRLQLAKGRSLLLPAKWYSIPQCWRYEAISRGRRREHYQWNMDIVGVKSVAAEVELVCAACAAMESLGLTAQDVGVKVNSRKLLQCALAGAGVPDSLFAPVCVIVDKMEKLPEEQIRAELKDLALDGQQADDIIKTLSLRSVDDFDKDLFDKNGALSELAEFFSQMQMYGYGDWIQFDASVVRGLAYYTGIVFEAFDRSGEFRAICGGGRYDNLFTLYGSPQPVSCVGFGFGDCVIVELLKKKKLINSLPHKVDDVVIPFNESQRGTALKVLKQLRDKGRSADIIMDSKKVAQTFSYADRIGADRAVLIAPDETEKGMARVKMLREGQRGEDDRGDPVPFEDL
# Assay: Leishmania infantum Histidine tRNA synthetase (LdHisRS)
# Assay type: functional
# Parameters: scale not given: in the data most compounds retested in dose-response had high values
# Conditions: 30 µM
row,Compound,Percent Effect
1,CCC(=O)NCC(=O)Nc1c(C)cnn1Cc1cc(F)ccc1F,14.5%
2,CNC(=O)CN1CCC(CN(C)Cc2ccc(C)cc2C)CC1,2.04%
3,O=C(Nc1cccnc1)C1Cc2nc(-c3ccsc3)sc2N1CC1CC1 (configuration not stated),62.5%
4,COCCN1CC[C@H]2CN(Cc3ccc(C)s3)C[C@@H]2C1=O,7.69%
5,Cn1nc2c(cc1=O)CN(c1ncnc3ccsc13)CC2,100%
6,CC1CCN(C(=O)[C@H]2C[C@@H]3CCN(CC4CCOCC4)C[C@@H]3O2)CC1,12%
7,CCCn1nc2c(cc1=O)CN(Cc1cc(C)no1)CC2,69.7%
8,O=C(Nc1cccc2ccccc12)N1CCC(N2CCSCC2)CC1,18.3%
9,CN(C)CC(=O)N1CCc2sc(C(=O)N3CCOCC3)cc21,15.8%
10,CCC1CN(CC(=O)N2CCC2)CCN1CCOC (configuration not stated),28.6%
11,CN(C)CCn1c(=O)oc2ccc(NC(=O)C3CCCO3)cc21 (configuration not stated),53.4%
12,O=C(NC1CC1)[C@@H]1CCO[C@@H]2CCN(CCc3ccccc3)C[C@@H]21,15.1%
13,CC(C)NC(=O)[C@@H]1C[C@@H]2CCN(Cc3ccoc3)C[C@H]2O1,17.3%
14,COCC(=O)N1CC[C@H]2C[C@@H](c3nnc(C4CC4)o3)O[C@@H]2C1,18.9%
15,Cn1nc(Cn2ccnc2)c2c1CN(c1ncccn1)C2,3.51%
16,Cc1ccc(N2CC3(CCN(c4nccs4)C3)C2)nn1,9.52%
17,CC(C)C(=O)N1CC[C@H]2N(C)CC[C@@]2(C(=O)Nc2ccccc2)CC1,2.7%
18,Cc1nn(C)c(C)c1-c1cc(-c2cnn(C)c2C2CC2)c(C#N)c(N)n1,19%
19,Cn1nc2c(cc1=O)CN(c1ncnc3sccc13)CC2,100%

row,Compound,Percent Effect
1,Cc1ccc(N2C[C@H]3OCC[C@H]3[C@H](C(=O)NCC3CC3)C2)nn1,0%
2,COc1cccc(OCC(=O)N(C)c2cccnc2N(C)C)c1,10.2%
3,COc1cccc(CNc2cc(C)nc(-c3ccncc3)n2)c1OC,52%
4,COc1ccc2c(c1)CC(NCc1cccc(OCC(N)=O)c1)CC2 (configuration not stated),59%
5,Cc1ccc(C(=O)N2CCO[C@H]3[C@H](OCc4ccccn4)CC[C@@H]32)o1,19.3%
6,Cc1ccc(CN2CC[C@H]3C[C@@H](c4nc(C5CC5)cs4)O[C@@H]3C2)o1,19.8%
7,CN1CCO[C@@H]2CN(C(=O)Cc3cccs3)CC[C@@H]2C1,2.73%
8,COCc1nc2cc(NCc3ccc(C)o3)ccc2o1,102%
9,CN(Cc1cncnc1)[C@@H]1CN(C(=O)c2ccco2)[C@@H]2CCCO[C@H]12,17.3%
10,Cc1cccc(=O)n1CCCNc1nc(N(C)C)nc2c1CCNC2,35.3%
11,COCCN1CCC2(CC1)CN(CCn1cccn1)C(=O)CO2,16.2%
12,Cc1ccc(N(C)[C@@H]2CC[C@@H]3CN(C(=O)CC4CCOCC4)C[C@@H]32)nn1,12.8%
13,Cc1cccc(COC[C@@H]2CC[C@H]3[C@H](CCN3Cc3ccco3)O2)n1,13.3%
14,CC(C)CN1C[C@@H]2C(=O)NC3(CCN(C(=O)c4cccnc4)CC3)[C@@H]2C1,23.3%
15,CCCc1ccc(CN2CCN(c3ncccn3)[C@@H]3CS(=O)(=O)C[C@@H]32)o1,13.2%
16,Cc1ccccc1CCC1CCCN(C(=O)Cc2cc(=O)[nH]c(N)n2)C1 (configuration not stated),18.3%
17,CCc1ccc(C(=O)N2C[C@@H]3COC[C@@H](C(=O)NC)[C@@H]3C2)cc1,14%
18,Cc1nc(COC[C@@H]2CC[C@H]3[C@H](CCN3C(=O)C3CC3)O2)cs1,14.7%
19,CCCS(=O)(=O)N1C[C@@H](Oc2ccccn2)[C@H]2OCCC[C@H]21,9.73%

row,Compound,Percent Effect
1,FC1(F)CCN(c2ccccc2)CC12CCN(c1ncccn1)C2 (configuration not stated),21.4%
2,Cc1cccc(S(=O)(=O)N2CC[C@H]3CO[C@H](CN(C)C)[C@H]3C2)c1,0.917%
3,O=C(NCc1cccnc1N1CCc2ccccc2C1)c1cc(=O)[nH][nH]1,50%
4,CCC(=O)Nc1ccc2c(c1)C1(CCOCC1)CN2CCF,22.5%
5,Nc1nccc(C2CN(Cc3ccc(-c4ccccc4C(=O)O)o3)C2)n1,54.9%
6,O=C(NC[C@H]1CCCC[C@H]1O)c1cccc2[nH]c(-c3ccco3)nc12,29.7%
7,CN(C)S(=O)(=O)N1C[C@@H]2CC[C@H](C1)N(CCC(=O)NCc1ccco1)C2,13.6%
8,CCc1cc(N2CCC(F)(F)CC2)n2nc(C)c(C)c2n1,61.7%
9,c1cc2nccc(CC3CCCN(C4CCOCC4)CC3)c2cn1 (configuration not stated),22.7%
10,c1cnc(N2CCO[C@H]3[C@H](OCC4CC4)CC[C@@H]32)nc1,8.11%
11,CN(C)C(=O)N1C[C@@H]2COC[C@]2(CNS(C)(=O)=O)C1,4.51%
12,O=C(NCc1cccnc1N1CCc2ccccc2C1)c1cnc[nH]1,18.6%
13,c1cnc(N2CCN(C3CCC[C@@H]4CN(CC5CC5)C[C@H]34)CC2)nc1 (some centres not stated),2.86%
14,O=C([C@H]1C[C@H]2OCC[C@H]2N(CCc2ccccc2)C1)N1CCCCO1,9.02%
15,Cc1nnc2n1CCN(C(=O)c1ccc(Cn3cccc3)cc1)C2,51.7%
16,CN1CCCC[C@@H]2[C@H]1[C@@H](c1ccccc1)CCN2C(=O)c1cnccn1,25%
17,Cc1ccc(CN2Cc3ccccc3O[C@]3(CC[C@H](CO)CC3)C2)s1,16.5%
18,CCn1nc(C)c(CN(CCOC)C(=O)c2cnc(C)nc2O)c1C,20%
19,CN(CCN1CCOCC1)C(=O)CCCc1ccccc1,11.4%
